Our source for the growth values is PubChem BioAssay (NCI).

The panel holds about 83,000 compounds, 20% with a hit somewhere; the sample as a whole holds those more often.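 Cell lines were cultured in 96-well plates, exposed to a single compound concentration, and assessed for percent growth 48 hours later.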 Values without a mark were called inactive. Calls of active or inactive are those of the source. Rule for the calls: active = growth percent below 10; inactive = the rest.

The test has as its system HL-60(TB) leukemia. In words: NCI-60 one-dose screen, 48 h (100 = growth as untreated, 0 = no growth, -100 = all killed). Particulars: 10 µM unless noted.
`O=S(=O)(NCCNc1nccc(-c2c(-c3cccc(O)c3)nc3sccn23)n1)c1ccc(F)cc1`: the growth is 86.5%.
Regarding `Nc1c(C(=O)Nc2c(Cl)cccc2Cl)sc2nc3c(cc12)CCCC3`, the growth was 35%.
As for `COc1ccc(-c2[nH]nc(N)c2-c2cc(OC)c3c(c2)OCO3)cc1`, the growth was 20.5%.
For the molecule `CCCCCCCCCCCCCCCC[N+]1(C)CCCC1c1cccnc1` (configuration not stated), the growth is 1.61% (active).
For the molecule `CN(C)/C(N)=N/N=C(\c1ccccc1)c1ccccn1`, the growth was 98.5%.
The same measure for `O=Nc1ccc(O)c(=O)cc1`: 4.36% (active).
Take `Cc1ccc(C2=C/C(=C/c3ccc(Br)cc3)C(=O)N2CCc2ccc(S(N)(=O)=O)cc2)cc1`: the growth was 96.7%.
On to `COc1ccc(C(=O)COc2cccc(/C=C3\Oc4ccc5ccccc5c4C3=O)c2)cc1`, for which the growth was 90.7%.
Under `CC(O)CN(CCO)CCN(CCO)CC(C)O` (configuration not stated) stands 102%; under `COc1ccc(C2=C(c3ccccc3)c3ccc(OC(C)=O)cc3OC2(C)C)cc1`, -17.1% (active).
Regarding `CN1CCN(Cc2ccc(C(=O)Nc3cncc(C#Cc4cnc5cccnn45)c3)cc2C(F)(F)F)CC1`, the growth is 1.37% (active).
With `O=C(Nc1cc(=O)[nH]c(=O)[nH]1)C(Cl)Cl`, the growth is 99.4%.
As for `COc1ccc(N2CCN(c3ccc(NC4=C(Cl)C(=O)c5ncccc5C4=O)cc3)CC2)cc1`, the growth was 53%.
With `O=c1[nH]c(NCc2ccccc2)nc2nc(Nc3ccc(NC(=S)Nc4ccccc4)cc3)nc(-c3ccc(O)cc3O)c12`, the growth was 98.4%.
`[O-][N+](=Nc1cccc(Cl)c1)c1cccc(Cl)c1`: the growth was 132%.
On to `Fc1cc2[nH]ncc2c2c3c(c(-c4cn[nH]c4C(F)(F)F)nc12)CCCC3`, for which the growth is -9.67% (active).
On to `CC(=O)OC[C@H](O)[C@@]1(O)CC[C@H]2[C@@H]3CCC4=CC(=O)CC[C@]4(C)[C@H]3[C@@H](O)C[C@@]21C`, for which the growth was 101%.
Consider `CCN(CC)CCCNC(=O)c1ccc(N)cc1O`, for which the growth is 82.4%.
As to `COc1cc(-c2nn(-c3ccc(NC(=O)Nc4ccc(Cl)c(C(F)(F)F)c4)cc3)cc2-c2ccncc2)ccc1Cl`, the growth is 1.53% (active).
Take `CSC1=N/C(=C\c2cccc(OCc3ccc(Cl)cc3)c2)C(=O)N1`: the growth is 77.8%.
On to `Cc1ccc(NC(=O)N2CCCCC2)cc1[N+](=O)[O-]`, for which the growth was 104%.
Consider `COc1ccc(/C=C/C=C\C(=O)c2ccc(-n3ccnc3)cc2)cc1`, for which the growth is 66.9%.
For the molecule `COc1ccc(-c2cc3cnc4ccccc4c3oc2=O)cc1`, the growth is 94.2%.
As to `O=C(Nc1ccc(-n2cc(-c3ccncc3)c(-c3ccc(O)c(Cl)c3)n2)cc1)c1ccc(Cl)c(C(F)(F)F)c1`, the growth is 10.9%.
For the molecule `OC(CSc1ccccc1)CN1CCN(c2cccc(Cl)c2)CC1` (configuration not stated), the growth is 85.7%.
For the molecule `Fc1ccc(Nc2ccc3c(OCCCN4CCOCC4)cccc3n2)cc1F`, the growth is 85.3%.
Turning to `COc1cc2cc(NCc3cccc(Cl)c3)nc(C)c2cc1OC`, the growth is 14.5%.
Take `c1ccc(-c2nc(N3CCCNCC3)c3nc(-c4ccccc4)oc3n2)cc1`: the growth was -34.6% (active).
Under `CN=C(N)N/N=C(\C)c1ccc2c(c1)Cc1ccccc1-2` stands -50.3% (active).
Regarding `CNC(=O)c1c(NC(=O)c2ccc(C(C)C)cc2)sc2c(CN(C)C)c(O)ccc12`, the growth was 85.9%.
For the molecule `COc1ccc2c(c1)/C(=C1\S/C(=N/c3nnc(C)s3)NC1=O)C(=O)N2Cc1ccc(Cl)cc1`, the growth is 53.8%.
`O=S1(=O)CCN(Cc2ccccc2)CC1`: the growth is 108%.
Take `C=C1C(=O)O[C@H]2[C@H]1CC/C(COC(=O)NCc1c[nH]c3ccc(F)cc13)=C\CC[C@@]1(C)O[C@@H]21`: the growth was -32.4% (active).
Take `CC(=O)C1=C(O)C=C2Oc3c(C(=O)/C=C/c4cc(C(F)(F)F)cc(C(F)(F)F)c4)c(O)c(C)c(O)c3[C@]2(C)C1=O`: the growth is -35.2% (active).
The same measure for `Cc1ccc(OCCn2c(C)nn(-c3ccc(Cl)cc3)c2=O)cc1`: 114%; for `CO[C@H]1/C=C/O[C@@]2(C)Oc3c(C)c(O)c4c(O)c(c(/C=N/N5C(C)CN(Cc6ccc(C#N)cc6)CC5C)c(O)c4c3C2=O)NC(=O)/C(C)=C\C=C\[C@H](C)[C@H](O)[C@@H](C)[C@@H](O)[C@@H](C)[C@H](OC(C)=O)[C@@H]1C` (some centres not stated): -37% (active).
With `CCOC(=O)c1nc2c3ccccc3cnn2c1C(=O)c1ccc(OC)cc1`, the growth was 102%.
